# An excerpt weighted towards active compounds, which were near 6.1% of everything screened.
# D3 antag: D3 dopamine receptor (human) antagonism; P35462; D3R cells, DiscoveRx beta-arrestin luminescence, antagonist mode; stronger effect = lower value; max response, negative = inhibition, %; 2.5% of 360,000 active; in the data active means max response below about -50%; inconclusive means no clear call, values can overlap the other calls; further: on the % scale 0 is the no-effect control and ±100 the full control effect
# Target sequence (P35462 whole entry, looked up): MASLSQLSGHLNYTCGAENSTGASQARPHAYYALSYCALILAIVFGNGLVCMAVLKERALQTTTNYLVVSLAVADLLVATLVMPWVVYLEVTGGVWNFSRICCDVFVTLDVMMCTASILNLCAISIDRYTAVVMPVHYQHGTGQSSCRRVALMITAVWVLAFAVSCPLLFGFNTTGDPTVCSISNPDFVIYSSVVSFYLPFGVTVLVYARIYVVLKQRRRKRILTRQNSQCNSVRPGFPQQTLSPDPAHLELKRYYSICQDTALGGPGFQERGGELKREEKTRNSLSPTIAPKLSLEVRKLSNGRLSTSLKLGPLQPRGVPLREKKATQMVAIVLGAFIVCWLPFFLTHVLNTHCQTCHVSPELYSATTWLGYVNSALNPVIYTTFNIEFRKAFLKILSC
#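 Cells expressing the human receptor were seeded at 1500 cells/well, incubated overnight at 37 degrees C in 5% CO2, then exposed to library compounds with dopamine controls for 90 minutes at 37 degrees C before luminescent detection.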
# DRD3 agonist: activates the human D3 dopamine receptor; P35462; D3R DiscoveRx beta-arrestin cells, luminescence, 90 min; max activation, %; 0.58% of 410,000 active; AID 652048; in the data active means max activation above about 30%; further: 0% is about no effect
#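 Agonist mode: compounds and dopamine controls were applied to plated cells for 90 min at 37 degrees C after an overnight attachment at 1500 cells/well. Luminescent read-out followed 30 - 60 minutes at room temperature with DiscoveRx detection reagent.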
# D1 ag: human D1 receptor agonism. HEK293 T-REx D1 cells, calcium flux, agonist mode. activation, % at 2 µM. 1% of 360,000 active. AID 504660; in the data active means activation above about 30%; further: 0% is about no effect
#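 Tetracycline-induced HEK293 TREx D1 cells, force-coupled to calcium signalling, were dye-loaded with a no-wash calcium kit. Compound was pin-added after a 10 s baseline. Fluorescence was read kinetically at 1 cycle/s for 180 s, with calcium rises flagged as agonism.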
# D1 antagonist: blocks dopamine activation of the human D1 receptor | P21728 | HEK293 TREx D1 cells, calcium flux, dopamine EC80; stronger effect = lower value | activity change, negative = inhibition, % at 10 µM | 3.2% of 360,000 active; in the data active means activity change below about -30%; further: on the % scale 0 is the no-effect control and ±100 the full control effect
#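 HEK293 T-REx cells expressing inducible, force-coupled D1 receptor; no-wash Ca dye, 30–90 min RT. Cmpd → 180 s read at 1 Hz → EC80 DA → 180 s read.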
# D1 PAM: potentiators of human D1 dopamine receptor. P21728. HEK293 TREx D1 cells, calcium flux, dopamine EC20 potentiation. potentiation, % at 10 µM. 0.036% of 360,000 active. AID 504651; in the data active means potentiation above about 30%; further: 0% is about no effect
# Active calls of the source: *; ? = inconclusive; . = not tested or not shown; ! = a repeat was not active.
SMILES,D3 antag,DRD3 agonist,D1 ag,D1 antagonist,D1 PAM
CCOC(=O)c1cnn(-c2ccccc2)c1-n1cccc1C(=O)C(=O)Nc1ccc(F)cc1,1.0,1.7,6.8,-85.1*,-6.0
O=C(NN1CCCCC1)c1cccc(COc2ccc(Cl)cc2)c1,9.5,17.5,4.7,-30.7*,-2.7
COc1cc(C(=O)N2CC(C)OC(C)C2)c([N+](=O)[O-])cc1OC (centres undefined),4.3,0.6,2.3,-51.4*,-3.0
C=CCc1ccc(OCC(O)CN2CCN(c3ccccc3OC)CC2)c(OC)c1 (centres undefined),-103.0*,-9.3,10.8,-10.3,-7.2
NC(=O)CC(NC(=O)Cc1cccc2ccccc12)c1ccc(N2CCCCCC2)c([N+](=O)[O-])c1 (centres undefined),-68.1*,-36.8,0.2,13.2,7.5
COCCN(C(=O)CSc1nnc(Nc2ccc(C)cc2)s1)c1c(N)n(CC(C)C)c(=O)[nH]c1=O,3.0,-3.0,2.3,-5.9,36.2*
CC1(C)CC(=O)c2cc(OCC(=O)NCCN3CCCc4ccccc43)ccc2O1,-67.5*,-30.6,1.8,-6.3,-1.4
COC(=O)c1cc(NC(=O)Nc2ccccc2)ccc1Cl,17.3,-0.5,41.3*,-53.5*,-5.2
Cc1ccc(OCCC(=O)Nc2ccc3c(c2)OCO3)cc1,-6.0,4.2,0.8,6.4,-1.3
NC(=O)CC[C@@H]1NC(=O)[C@H](Cc2ccccc2)NC(=O)[C@H](Cc2ccc(O)cc2)NC(=O)CCSSC[C@@H](C(=O)N2CCC[C@H]2C(=O)N[C@@H](CCCN=C(N)N)C(=O)NCC(N)=O)NC(=O)[C@H](CC(N)=O)NC1=O,.,-6.6,.,.,.
O=C(Nc1ccccc1)NC(Cc1ccc(O)cc1)C(=O)O (centres undefined),-65.3*,21.9,-1.1,11.9,-1.1
COc1cccc(-c2cnc3c(NC=O)cc(-c4cccc(C(=O)N(C)C)c4)cn23)c1,3.5,71.8*,.,.,.
Clc1ccc(NCc2cccnc2)cc1,-6.6,-7.7,2.7,-10.4,-6.5
COC(=O)c1ccc(CSc2nnc(Nc3ccc(OC)cc3)s2)o1,50.7,-2.4,-0.8,-30.5*,-2.0
COc1ccc(CN2C(=O)C(CC(=O)NC3CC3)CC(C(=O)N(C)C)=C2C)cc1 (centres undefined),-16.3,-1.5,.,.,.
OC(CNc1ccccc1)COc1ccc(OCC(O)CNc2ccccc2)cc1 (centres undefined),-20.0,0.6,18.1,-40.1*,-7.3
COc1ccc(CCN(C)CCCN2CC(c3ccccc3)CC2=O)cc1OC (centres undefined),?,-16.5,1.6,-39.3*,-6.9
Cc1ccc(C)c(CSC2=NCCN2C(=O)Cc2ccc([N+](=O)[O-])cc2)c1,-61.2*,-7.8,1.4,-9.1,-5.9
CCc1ccc(/C(C)=N/NC(=O)c2ccccn2)cc1,10.5,0.9,-1.3,-2.2,-2.5
COCCn1c(SCC(=O)c2ccccc2)nc2cc(C(=O)NC3CCCC3)ccc2c1=O,.,7.4,0.0,-0.3,-3.4
CN(CCCNC(=O)c1cccn2c(=O)c3ccccc3nc12)Cc1ccccc1,-55.7*,-57.1,2.3,1.4,-0.6
CC[C@]12C(=O)N(C)C[C@H]([C@@H]3C(=O)N(C)C(=O)[C@@H]31)N2C(=O)c1ccccc1,-16.9,1.7,.,.,.
CCOC(=O)C1=C(C)Nc2ncnn2C1c1cc(Br)ccc1F (centres undefined),-9.0,1.9,-0.5,-32.8*,2.8
CCCCCCn1c(=O)n2n(c1=O)[C@@H]1CN(S(=O)(=O)c3ccc(C)cc3)C[C@]1(O)[C@@H](OC(=O)NCC1CCCCC1)C2,-0.2,4.8,.,.,.
Oc1ccc(CCNc2c3ccccc3nc3ccccc23)cc1O,10.3,124.0*,12.4,-50.6*,5.6
SMILES,D3 antag,DRD3 agonist,D1 ag,D1 antagonist,D1 PAM
COc1ccc(CNC(=S)NC2CCCCC2)cc1,-0.9,4.3,1.3,12.5,2.8
CCCc1ccc(-c2cc(NC(=O)CSc3n[nH]c(N)n3)n(-c3ccccc3)n2)cc1,21.9,-14.9,32.9*,0.9,4.3
Clc1ccc(N/N=C/c2ccncc2)cc1Cl,-10.8,-0.8,3.7,-34.2*,-10.2
CCc1ccccc1NC(=O)CSc1nc(-c2ccccc2OC)nc2c1Cc1c(CO)cnc(C)c1O2,.,6.7,1.1,6.4,-0.7
CNC(=O)CN(CCN(CCN(CC(=O)[O-])CC(=O)NC)CC(=O)[O-])CC(=O)[O-].O.[Gd+3],.,-10.0,.,.,.
O=C(Nc1cc(Cl)cc(Cl)c1)c1cc(S(=O)(=O)NC2CCCC2)ccc1F,.,-11.9,4.6,30.8,-2.2
COc1ccc(-c2nn(C)c3sc(C(=O)N4CCOCC4)cc23)cc1OC,8.7,1.1,1.4,-60.3*,-3.2
CC(=O)c1cc(C#N)c(NCc2ccccc2)nc1C,9.1,1.9,12.4,-9.9,-4.5
CC1CC(C)CN(C(=O)C2CCC(CNS(=O)(=O)c3ccccc3)CC2)C1 (centres undefined),9.6,3.9,1.2,-2.5,-6.2
COc1cccc(C(=O)n2nc(-c3ccco3)nc2NCc2cccs2)c1,.,8.6,2.6,5.7,1.9
CC(=O)OC1COC(OC2C(O)C(C)OC(OC3C(OC4CCC5(C)C(CCC6(C)C5CC=C5C7CC(C)(C)CCC7(C(=O)O)CCC56C)C4(C)CO)OCC(O)C3O)C2O)C(O)C1OC(C)=O (centres undefined),.,.,323.1*,186.8,26.1
CCOP(=O)(c1ccccc1)c1nc(-c2ccccc2Cl)oc1N1CCCCC1 (centres undefined),-72.8*,0.2,27.3,25.4,-1.7
CCCCNS(=O)(=O)c1ccc(N2CCCCS2(=O)=O)cc1,.,3.3,6.4,-11.2,1.1
CCOC(=O)c1cc(=O)[nH]c2ccccc12,-10.2,-3.2,-0.4,6.4,-3.8
CC(C)CN(C(=O)COC(=O)c1cccnc1Cl)c1c(N)n(Cc2ccccc2)c(=O)[nH]c1=O,36.0,2.3,2.1,-34.9*,-8.7
Fc1ccc(C(c2nnnn2Cc2ccco2)N2CCN(C3CCCCC3)CC2)cc1 (centres undefined),?,-0.7,2.3,-15.7,-8.9
Cc1nc(-c2ccccc2)sc1C(=O)CSc1ccc(Br)cc1,?,1.7,10.7,-36.5*,-1.8
